# From paper PMC5540273 (PLoS ONE, 2017)
# Where two headings read alike, the source gives them in different places.
# Key:
# Details in all cases: n = 1
# [1] = test system: LYN
# [2] = test system: T1, LZK
# T1 construct: gene MAP3K13
# [3] = test system: MAK
# [4] = test system: MAP3K15
# [5] = test system: MAP3K1
# [6] = test system: MAP3K2
# [7] = test system: MAP3K3
# [8] = test system: MAP3K4
# [9] = test system: MAP4K2
# [10] = test system: MAP4K3
# [11] = concentration: 1 μM, replicates: in singlicate
# 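Further: KINOMEscan kinase panel screen.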
Structure (SMILES),"%Inh [1, 11] [%]","%Inh [2, 11] [%]","%Inh [3, 11] [%]","%Inh [4, 11] [%]","%Inh [5, 11] [%]","%Inh [6, 11] [%]","%Inh [7, 11] [%]","%Inh [8, 11] [%]","%Inh [9, 11] [%]","%Inh [10, 11] [%]",%Inh ([1]; 1 µM) [%],%Inh ([2]; 1 µM) [%],%Inh ([3]; 1 µM) [%],%Inh ([4]; 1 µM) [%],%Inh ([5]; 1 µM) [%],%Inh ([6]; 1 µM) [%],%Inh ([7]; 1 µM) [%],%Inh ([8]; 1 µM) [%],%Inh ([9]; 1 µM) [%],%Inh ([10]; 1 µM) [%]
Cc1ccc(NC(=O)Nc2cccc(Cl)c2)cc1-c1ccc(C(=O)Nc2ccncc2)cc1 [GSK1398468],0,0,19,0,0,0,0,7,0,0,,,,,,,,,,
COc1cccc(-c2cc(-c3c[nH]nc3-c3ccccn3)ccn2)c1 [GW680338],26,28,100,0,15,0,0,15,8,0,,,,,,,,,,
O=C(Nc1n[nH]c2cc(-c3cccc(F)c3F)ccc12)C1CC1 [SB-733894],0,100,21,0,4,6,30,0,0,12,,,,,,,,,,
CCn1c(-c2ccccn2)nc2cnccc21 [SB-736398],0,11,11,2,8,3,0,19,0,0,,,,,,,,,,
CN(C)CCN(C)C(=O)c1cc(-c2ccncc2)c(-c2ccc(Cl)c(O)c2)o1.Cl.Cl [SB-710397],24,15,42,0,2,0,0,14,0,0,,,,,,,,,,
Cc1cccc(-c2nc(C)cc(Nc3ccncc3)n2)n1 [GSK257997],0,0,16,0,21,0,0,14,0,0,,,,,,,,,,
Fc1cc(Cl)ccc1Nc1ccnc2cc(I)ccc12 [GW551191],14,0,40,0,7,0,0,0,0,0,,,,,,,,,,
CC1=C(C(=O)Nc2cc3cn[nH]c3cc2F)C(c2ccc(C(F)(F)F)cc2)CC(=O)N1 (centres unmarked) [GSK429286],0,0,0,16,30,3,0,0,0,0,,,,,,,,,,
COc1ccc(C2=C(Nc3cccc(C(=O)O)c3)C(=O)NC2=O)cc1 [SB-390765],21,52,36,15,18,12,7,9,32,2,,,,,,,,,,
Cn1ccc2ncnc(Oc3ccc(Nc4nc5ccccc5[nH]4)cc3)c21,0,0,5,0,0,0,0,0,0,9,,,,,,,,,,
CC(C)(C)c1ccc(C(=O)Nc2cn3cc(-c4cccnc4)ccc3n2)cc1,16,0,46,46,1,9,26,17,0,5,,,,,,,,,,
Cl.O=C(Nc1cccc(-c2nn3ncccc3c2-c2ccnc(Nc3cccnc3)n2)c1)c1c(F)cccc1F [GSK312879],18,0,25,24,24,16,0,4,0,3,,,,,,,,,,
Cc1ccccc1-n1cnc2c(N)ncnc21 [SKF-97510],0,0,0,0,0,0,0,0,0,0,,,,,,,,,,
O=C(O)COc1ncnc2cc(-c3ccc4[nH]ncc4c3)sc12,0,39,2,53,22,13,9,4,1,0,,,,,,,,,,
Cn1ccc2ncnc(Oc3ccc(NC(=O)Nc4ccccc4)cc3)c21,6,9,6,0,0,0,11,10,0,18,,,,,,,,,,
Cc1cc(NCC(c2ccccc2)c2ccccc2)nc(NCc2ccc(C(F)(F)F)cc2)n1 [GW497681],0,11,17,0,0,0,0,22,0,0,,,,,,,,,,
Cc1csc(-c2nc(Nc3ccncc3)c3ccccc3n2)n1 [GW869640],0,20,2,35,35,38,1,2,34,0,,,,,,,,,,
Cc1ccc(NC(=O)Nc2cccc(C(F)(F)F)c2)cc1 [GSK955403],,,,,,,,,,,0,0,0,0,0,0,3,35,0,0

Structure (SMILES),"%Inh [1, 11] [%]","%Inh [2, 11] [%]","%Inh [3, 11] [%]","%Inh [4, 11] [%]","%Inh [5, 11] [%]","%Inh [6, 11] [%]","%Inh [7, 11] [%]","%Inh [8, 11] [%]","%Inh [9, 11] [%]","%Inh [10, 11] [%]",%Inh ([1]; 1 µM) [%],%Inh ([2]; 1 µM) [%],%Inh ([3]; 1 µM) [%],%Inh ([4]; 1 µM) [%],%Inh ([5]; 1 µM) [%],%Inh ([6]; 1 µM) [%],%Inh ([7]; 1 µM) [%],%Inh ([8]; 1 µM) [%],%Inh ([9]; 1 µM) [%],%Inh ([10]; 1 µM) [%]
Cc1cccc(-c2nc(-c3ccc(S(C)(=O)=O)cc3)sc2-c2ccnc(NCCc3ccccc3)c2)c1,5,2,0,10,0,0,0,16,15,0,,,,,,,,,,
COc1cc2nccc(Nc3ccc(NC(=O)c4ccc(C)cc4)c(O)c3)c2cc1OC.Cl [GW440132],28,0,13,13,10,9,0,2,0,8,,,,,,,,,,
COc1ccc2nc(-c3cccc(C)n3)nc(Nc3ccncc3)c2c1 [GSK204919],0,0,25,0,22,0,0,9,0,12,,,,,,,,,,
Cc1cccc(-c2cc(Nc3ccncc3)c3ccccc3n2)n1 [GSK223675],0,0,22,0,5,0,0,21,0,0,,,,,,,,,,
CS(=O)(=O)c1ccc(-c2c(-c3ncn[nH]3)sc(N3CCOCC3)c2C#N)cc1,0,0,36,0,26,6,27,2,0,0,,,,,,,,,,
Cc1cc(N2Cc3ccccc3C2)nc(Nc2ccc(S(=O)(=O)N3CCOCC3)cc2)n1.Cl [GSK1669917],0,0,14,0,0,0,0,2,0,0,,,,,,,,,,
COC(=O)c1c(-c2ccccc2)c2cc(OC)ccc2c(=O)n1Cc1ccccc1,32,0,33,0,24,0,11,12,0,0,,,,,,,,,,
COc1cc2ncn(-c3cc(OCC4CCCO4)c(C(N)=O)s3)c2cc1OC (centres unmarked) [GSK204607],0,0,9,0,50,0,0,0,0,70,,,,,,,,,,
COc1cc2ncnc(Nc3ccc4nc(-c5ccccc5)[nH]c4c3)c2cc1OC.Cl [GW282450],0,0,0,0,19,8,0,9,0,3,,,,,,,,,,
Cc1ccc(C(=O)Nc2ccc(Nc3ccnc4cc(-c5ccccn5)ccc34)cc2O)cc1.Cl [GW440146],44,10,25,21,3,0,0,25,0,0,,,,,,,,,,
Cl.c1ccc(-c2n[nH]cc2-c2ccnc(-c3ccc(CN4CCOCC4)cc3)c2)nc1 [GW776245],6,0,0,0,0,18,17,9,0,0,,,,,,,,,,
O=C(Nc1ccc2c(c1)OCO2)NC1CCN(c2ccnc(Nc3ccc(F)cc3)n2)C1 (centres unmarked) [GSK1379724],0,0,0,0,11,6,0,40,0,0,,,,,,,,,,
Fc1cccc(COc2nnc(-c3ccc4c(c3)CCO4)o2)c1,6,14,0,17,17,0,0,0,0,2,,,,,,,,,,
Nc1ncnc2[nH]c(-c3ccccc3)nc12 [AH5015],7,0,0,0,16,0,0,0,0,0,,,,,,,,,,
Cl.Oc1ccc(-c2nc(-c3ccccc3)[nH]c2-c2ccncc2)cc1 [SB-428218],33,47,18,0,0,0,0,7,0,0,,,,,,,,,,
Cn1ccc2ncnc(Oc3cccc(C(=O)Nc4ccccc4)c3)c21,9,0,8,0,0,11,0,0,2,15,,,,,,,,,,
Cc1cccc(-c2nc(Nc3cccc(C(N)=O)c3)c3ccccc3n2)n1 [GW876019],0,0,0,0,3,0,26,0,0,0,,,,,,,,,,
